# Test results from ChEMBL document CHEMBL3988442, “University of Dundee, Small-Polar-MMV Screening Library” (2021).
# Experiments:
# [1] = target: T1, Aspartate--tRNA(Asp/Asn) ligase (Mycobacterium tuberculosis (strain ATCC 25618 / H37Rv)) (UniProt P9WFW3); assay: Assay for Asp RNA synthetase-1 from Mycobacterium tuberculosis; format: functional; set-up: scale not given: direction of the effect not stated beside the values; settings: 30 µM; further: in the data most compounds retested in dose-response had high values
# T1 sequence (whole entry): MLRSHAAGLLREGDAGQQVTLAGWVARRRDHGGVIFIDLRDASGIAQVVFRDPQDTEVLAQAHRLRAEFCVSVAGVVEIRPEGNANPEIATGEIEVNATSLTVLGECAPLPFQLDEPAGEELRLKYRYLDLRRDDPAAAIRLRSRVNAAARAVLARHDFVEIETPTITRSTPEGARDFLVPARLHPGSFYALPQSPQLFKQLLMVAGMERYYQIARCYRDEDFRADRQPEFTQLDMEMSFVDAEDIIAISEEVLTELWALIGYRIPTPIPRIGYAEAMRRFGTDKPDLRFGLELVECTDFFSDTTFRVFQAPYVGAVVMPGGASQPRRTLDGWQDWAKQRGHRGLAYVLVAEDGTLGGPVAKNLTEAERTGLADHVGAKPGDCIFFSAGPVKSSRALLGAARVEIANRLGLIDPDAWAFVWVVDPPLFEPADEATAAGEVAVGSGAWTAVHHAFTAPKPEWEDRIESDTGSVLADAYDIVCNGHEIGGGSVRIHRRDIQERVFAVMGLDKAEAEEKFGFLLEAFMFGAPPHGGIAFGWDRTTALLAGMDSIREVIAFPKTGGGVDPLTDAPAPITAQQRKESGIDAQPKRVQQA
# [2] = target: Shiga toxin 2 (Escherichia coli O157:H7) (UniProt P09385+P09386); assay: E. coli 0.157:H7 Shiga Toxin SOP - stx2 screening assay; format: functional; set-up: scale not given: direction of the effect not stated beside the values; settings: 30 µM
SMILES,Percent Effect [1] [%],Percent Effect [2] [%]
CCOc1cccc(NS(=O)(=O)c2cc(C)c(C(=O)O)s2)c1,1.62,-10.3
COc1ccc(CN(C)C(=O)CCc2c(C)nc(C)[nH]c2=O)cc1OC,-5.24,-6.32
CC(C)c1nc(CN2CCN(CC3CCCO3)CC2)cs1 (configuration not stated),-0.404,12
CCS(=O)(=O)Nc1ccc(C(=O)NCCCN2CCCC2)cc1,8.39,-19
O=C(Nc1cc(F)ccc1OCC1CCCO1)c1ccc(O)nc1 (configuration not stated),5.1,33.8
Cc1cccc(CN2C[C@@H]3CN(C(=O)NC(C)C)C[C@@H]3C2=O)c1,0.565,-52.1
CC(C)c1nc2n(n1)CC(NCc1nnc(C(C)C)o1)CC2 (configuration not stated),5.81,19.6
O=C(NCC1CCOC1)c1csc(-c2cccc(Cl)c2)n1 (configuration not stated),0.759,5.81
Cc1occc1CNC(=O)N(CCCO)C1CCc2ccccc21 (configuration not stated),-3.25,8.04
Cc1noc(C2CCN(C(=O)CCNc3ncccn3)CC2)n1,0.856,-36.4
CCNC(=O)N1CCN(C(=O)c2cc(Cl)cc3cccnc23)CC1,-3.21,-11.9
CC(C)Oc1ncnc2c1CCN(Cc1cccs1)CC2,1.14,17.6
O=C(CN1CCCC(Cn2cncn2)C1)NCc1ccco1 (configuration not stated),-4.69,14.2
CN(C)CCCNC(=O)CNC(=O)N1CCc2c([nH]c3ccccc23)C1,4.82,-42.4
CCC1CN(C(=O)c2ccccc2N2CCCC2)CCN1C(C)C (configuration not stated),-4.91,12.2
CCN(Cc1nc2c(cnn2C)c(=O)[nH]1)c1cccc(Cl)c1,0.461,19.9
COc1ccc(C2CC(=O)Nc3c2cnn3C2CCCC2)cc1 (configuration not stated),-1.45,10.9
Fc1cc(CNCc2ccc3c(c2)CCO3)ccc1N1CCOCC1,-1.01,-16.1
CC(=O)N(Cc1noc(C)n1)C1CCN(CCOc2ccccc2)C1 (configuration not stated),2.87,-29.9
CO[C@@H]1CCN(C(=O)c2ccccn2)[C@H]1Cc1ccccc1,3.21,4.36
N#Cc1ccc(CNCC2CCN(CCO)CC2)cc1,5.92,-29.9
CSc1ccc(Cl)c(C(=O)N2CCCC(CNS(C)(=O)=O)C2)c1 (configuration not stated),2.82,-37.8
CN(CCn1cccn1)S(=O)(=O)N1CCCC1c1ccco1 (configuration not stated),4.31,20.4

SMILES,Percent Effect [1] [%],Percent Effect [2] [%]
OCCN1CCN(Cc2coc(-c3ccc(Cl)cc3)n2)CC1,4.16,3.75
Cn1nc(CNC(=O)C2COc3ccccc3O2)cc1C1CC1 (configuration not stated),6.34,17
COC(=O)C1CCN(C(=O)c2ccc(C)c(NS(C)(=O)=O)c2)CC1,-1.09,-2.45
CCS(=O)(=O)N1CCc2c(cccc2NC(=O)NCCOC)C1,5.42,6.78
CN1CCN(Cc2cn3c(n2)CN(Cc2cccnc2)CC3)CC1,1.94,-10.7
Cc1cccnc1CN1CCC(c2nnc(Cn3cccn3)n2C)CC1,-1.2,-18.5
Cn1ccnc1C(NCc1csc(Br)c1)c1ccccc1 (configuration not stated),-0.175,-3.96
O=C(CCc1ccsc1)N1CCC(Cc2ccc(CO)cc2)C1 (configuration not stated),0.501,-19.1
CCCOc1cccc(CNC(=O)CN2CCN(C)CC2C)c1 (configuration not stated),2.62,-7.72
C1CC(c2noc(C3CC3)n2)CN(Cc2noc(C3CC3)n2)C1 (configuration not stated),-1.05,6.22
Cc1ccc2c(n1)N(CCn1cccn1)CCN(C(=O)NC1CC1)C2,0.917,6.77
Cn1cc(CN2CCc3c(nc(-c4ccccn4)[nH]c3=O)C2)cn1,-3.63,-0.78
O=C(c1ccoc1)N1CC[C@@H]2O[C@H](COCc3ccccn3)CC[C@@H]21,1.36,-5.78
Cc1occc1C(=O)N1CCC2(CCC2NC(=O)c2ccn(C)c2)CC1 (configuration not stated),-3.29,13.8
Cc1c[nH]c(CN(C)C(=O)C2CC(=O)N(Cc3ccncc3)C2)n1 (configuration not stated),2.33,-32.5
Cc1ccccc1-c1cncc(C2CCN(C(C)C)CC2)n1,-1.25,-10.3
COc1ccc(-n2ccc(C(=O)N3CCC(C(N)=O)C3)n2)cc1 (configuration not stated),1.17,19.6
CCCn1nc2c(cc1=O)CN(Cc1cc(C)on1)CC2,10,-9.16
CSCC(=O)N1CCCC(n2ccnc2C(C)C)C1 (configuration not stated),-2.84,28.1
CCN1CCCC(CNC(=O)C2(c3cccc(Cl)c3)CC2)C1 (configuration not stated),4.29,-31.2
Cc1ncsc1CN1C[C@@H]2COC[C@]2(COc2ccc(C#N)cn2)C1,-0.365,-16.3
Cc1cc(C(F)(F)F)nn1C(C)C(=O)Nc1ccncc1 (configuration not stated),-0.755,-29.5
CCCc1nc(CN2CCCC(Cn3cncn3)C2)no1 (configuration not stated),-3.39,-26.6
